# Most compounds without a hit are left out; they make up all but 0.99% or so of the library.
# AmpC inh no detg: inhibitors of E. coli AmpC beta-lactamase without detergent; Potency, µM (highest dose often 57.1 µM), hits mostly inhibitors; AmpC nitrocefin hydrolysis, absorbance 480 nm, 0.0001% Triton; P00811; 330,000 compounds, 0.52% hits; further: nearly all actives have a fitted effect of over 20% in size
# Target sequence (P00811 whole entry, looked up): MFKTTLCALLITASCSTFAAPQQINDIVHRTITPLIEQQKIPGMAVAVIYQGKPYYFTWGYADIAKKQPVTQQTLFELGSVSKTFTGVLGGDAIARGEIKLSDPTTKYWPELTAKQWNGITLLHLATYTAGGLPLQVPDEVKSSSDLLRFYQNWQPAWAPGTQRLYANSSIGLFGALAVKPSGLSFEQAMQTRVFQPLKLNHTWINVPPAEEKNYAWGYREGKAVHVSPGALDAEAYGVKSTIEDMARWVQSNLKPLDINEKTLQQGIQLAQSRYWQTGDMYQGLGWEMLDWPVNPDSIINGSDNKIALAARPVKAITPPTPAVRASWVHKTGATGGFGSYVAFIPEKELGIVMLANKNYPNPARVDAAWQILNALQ
#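 20 mM phosphate pH 7.0 + 0.01% (detergent screen) or 0.0001% Triton X-100; 5.3 nM AmpC reagent; cpd preinc 15 min RT; nitrocefin (800 uM stock) to start; A480 q20 s × 4 min; Activity was normalised to no-enzyme and no-compound control wells.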
# NS1 inh: inhibitors of influenza NS1 protein function | Potency, µM (doses to about 46.1 µM) | 270,000 compounds, 0.4% hits; calls by dose curve; further: actives are rising curves; nearly all actives have a fitted effect of over 50% in size
#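 In this qHTS, NS1 from influenza A is expressed in budding yeast, where it slows growth. Cells are switched from glucose to 2% galactose medium (pH 6.0, -URA), treated with compound, and growth recovery is read at OD600.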
# AmpC detergent: inhibitors of E. coli AmpC beta-lactamase with detergent | P00811 | AmpC hydrolysis of nitrocefin, absorbance 480 nm, 0.01% Triton | Potency, µM (highest dose often 114 µM), usual class: inhibitors | 370,000 compounds, 0.041% hits; further: nearly all actives have a fitted effect of over 25% in size
#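 AmpC (5.3 nM in the dispensed reagent) in 20 mM phosphate pH 7.0 with 0.01% (detergent screen) or 0.0001% Triton X-100 was preincubated with compounds for 15 min at room temperature. Nitrocefin was then added from an 800 uM solution, and hydrolysis was followed at 480 nm.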
# SARS PLpro yeast-1: inhibitors of SARS-CoV papain-like protease in yeast; S. cerevisiae expressing SARS-CoV PLpro, growth rescue; Potency, µM (series often up to 32.9 µM), usual class: activators; 330,000 compounds, 0.19% hits; calls by dose curve; further: nearly all actives have a fitted effect of over 55% in size
# AMA1-RON2 inh: disrupts binding of P. falciparum AMA1 to RON2; 360,000 compounds, 0.2% hits; Potency, µM (series often up to 58.2 µM), usual class: inhibitors; AlphaScreen AMA1-biotinylated RON2 peptide binding; further: nearly all actives have a fitted effect of over 45% in size
#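 AMA1 (3D7) with his tag at 25 nM final met compounds first, then biotinylated RON2 peptide at 25 nM; detection used donor plus acceptor beads, 10 µg/mL apiece, read by AlphaScreen after 30 min at room temperature.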
# SARS PLpro yeast-2: Validates SARS-CoV PLpro inhibitor hits in yeast; shares compounds with SARS PLpro yeast-1; yeast expressing SARS-CoV PLpro, growth phenotype rescue; calls only; 1,000 compounds, 19% hits; AID 652038; call rule not given here
# Hits are given with their value; . = inactive; ? = inconclusive; / = no result shown; + = active, no number; [ ] = another dose, or the depositor's remark. Unless noted, the call rests on the fitted dose curve; in most records, active means well fitted curve in the direction sought with a large enough effect; inconclusive means small, poorly fitted or top-dose-only effect, or another doubt; inactive means no such curve, though single readings can be large; an effect the other way counts as inactive or inconclusive.
SMILES,AmpC inh no detg,NS1 inh,AmpC detergent,SARS PLpro yeast-1,AMA1-RON2 inh,SARS PLpro yeast-2
COC(=O)c1ccc(NC(=O)CSc2nc(C)cc(C)c2C(=O)Nc2ccccc2)cc1,/,/,.,/,/,/
COc1ccc(C(=O)N/N=C/c2c[nH]c3ccccc23)cc1,.,.,.,.,.,/
Cc1cc([N+](=O)[O-])nn1Cc1ccc(C(=O)N/N=C/c2ccc(F)cc2)cc1,.,.,.,.,.,/
O=C(OCc1cc(=O)n2nc(C3CC3)sc2n1)c1cccc(NC(=O)c2ccccc2Cl)c1,/,/,.,/,/,/
O=C(NCC(c1cccnc1)N1CCN(c2ccccc2F)CC1)C1CCCCC1 (stereo not given),.,.,.,?,.,.
C=C(C)Cn1c(SCC(=O)N/N=C/c2c(O)ccc3ccccc23)nc2ccccc2c1=O,.,.,?,10µM,.,+
O=C(CN1C(=O)COc2ccc(S(=O)(=O)N3CCOCC3)cc21)NCc1ccc(F)cc1,/,/,.,/,/,/
O=C(Nc1cccc(S(=O)(=O)NCc2ccco2)c1)c1cc(-c2ccc(F)cc2)nc2ccccc12,.,?,.,.,.,/
Cc1ccc(NC(=O)N2CCN3CCCCC3C2)cc1C (stereo not given),/,/,.,/,/,/
C/C(=N\NC(=O)Cc1csc(N2CCOCC2)n1)c1ccccc1,.,.,.,?,.,/
O=C(C1=C(O)C(=O)N(CCN2CCOCC2)C1c1cccnc1)c1cc2ccccc2o1 (stereo not given),.,.,.,.,.,/
Cc1cc(C(=O)N/N=C/c2cc(Br)cc([N+](=O)[O-])c2O)c2ccccc2n1,.,.,.,1.8µM,35µM,.
COc1nc(NCCC2=CCCCC2)nc(OC)n1,.,.,?,.,?,/
CCOC(=O)c1cc2c(ccn2C)n1CC(=O)N1C(C)CCCC1C (stereo not given),.,.,.,.,.,/
Cc1ccc(S(=O)(=O)c2nc(NCCN(C)C)sc2Cl)cc1,.,.,?,?,.,.
Cc1cccc(N2CCN(C(=O)c3c(C)oc4ncnc(N5CCCCC5)c34)CC2)c1C,/,/,.,/,/,/
COc1cc([N+](=O)[O-])cc(/C=N/NC(=O)c2ccc(C)nc2)c1O,.,.,.,8.9µM,.,?
COc1ccccc1NC(=O)CSc1ccc(-c2ccccn2)nn1,.,.,.,.,.,/
CC(CC1C(C#N)=C(N)OC2=C1C(=O)CCC2)c1ccccc1 (stereo not given),.,.,.,.,.,/
COc1ccccc1/C=C/c1onc(C)c1S(=O)(=O)N1CCC(C(=O)N2CCC(C)CC2)CC1,/,/,.,/,/,/
CCn1c(O)c(/C=N/NC(=O)c2ccncc2)c(=O)n(CC)c1=S,.,.,.,?,.,.
O=S(=O)(NCCc1csc(-c2cccnc2)n1)c1ccc2c(c1)OCCO2,.,.,?,?,.,.
CC(=O)c1c(C)oc2c(Br)cc(NS(=O)(=O)c3ccc(Br)cc3)cc12,/,/,.,/,/,/
Cc1c(C(=O)Nc2ccc(S(=O)(=O)Nc3ncccn3)cc2)oc2ccccc12,.,/,.,.,.,/
Cn1cc(S(=O)(=O)c2ccc(Cl)cc2)c(=O)c2cc(F)c(N3CCOCC3)cc21,/,/,.,/,/,/
SMILES,AmpC inh no detg,NS1 inh,AmpC detergent,SARS PLpro yeast-1,AMA1-RON2 inh,SARS PLpro yeast-2
COc1ccc(-c2nc(C#N)c(N3CCCCC3)o2)cc1,.,.,.,.,?,/
CCN(CC)c1ccc(NC(=O)c2cnn(CC)c2)cc1,.,.,.,.,.,/
COCCn1cnc2c(c1=O)c1nc3ccccc3nc1n2/N=C/c1ccco1,.,.,.,.,.,/
CCn1c(SCC(=O)Nc2cc(C)ccc2F)nnc1-c1ccccc1O,/,/,.,/,/,/
O=C(N/N=C/c1sc2ccccc2c1O)c1cccc2ccccc12,.,.,.,2.82µM,.,.
CCC1(CC)C(=O)N(C)C(=O)NC1=Nc1ccc(OC)cc1,.,.,.,1.78µM,.,.
Cn1c2ccccc2n2c(=O)c(=O)n(CC(=O)c3ccc(Cl)cc3)nc12,.,.,.,11µM,.,.
O=C(O)COc1ccccc1/C=N/NC(=O)CNC(=O)c1ccco1,.,.,.,0.4µM,.,.
Cn1ncc2c(NNC(=O)c3ccc(Cl)cc3Cl)ncnc21,.,.,?,?,.,.
C#CCOc1ccc(C2C(C(=O)OC)=C(C)NC3=C2C(=O)c2ccccc23)cc1OCC (stereo not given),/,/,.,/,/,/
CC(/C=C/c1ccccc1)=N\NC(N)=S,.,.,.,13µM,.,+
CCOC(=O)C(Cc1ccccc1)C(=O)Nc1cccc(C)c1 (stereo not given),.,.,?,22µM,.,.
COc1ccc(OCC(=O)Nc2ccc(C)c(S(=O)(=O)N(C)C)c2)cc1,.,/,.,.,.,/
O=C(Cn1nc(-c2ccccc2)c2ccccc2c1=O)Nc1ccc(O)cc1,.,.,.,.,.,/
O=C(Cc1csc(N2CCOCC2)n1)N/N=C/c1ccc(O)c(O)c1O,.,/,.,10µM,?,.
CCN(CC)c1ccc(/C=N/Nc2nc(C)cc(=O)[nH]2)c(O)c1,.,.,?,4.5µM,.,.
CNC(=O)NC1CCCc2ccccc21 (stereo not given),.,.,?,?,?,.
COc1ccc(/C=C/C(=O)c2c(O)cc(C)oc2=O)c(OC)c1,.,.,.,.,.,/
c1ccc2c(c1)CC1(CCCCC1)n1nnnc1-2,.,.,.,14µM,?,.

# Compound activity as filed in PubChem.
